For 40 compounds, growth results are on record in PubChem BioAssay (NCI).

The panel holds about 83,000 compounds, 20% with a hit somewhere; the sample as a whole holds those more often.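 Treatment: one concentration, 48 hours, 96-well format. Scoring: percent growth, with anything below 10 considered active.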 Unmarked numbers belong to inactive results. Active and inactive are the calls of the source.

The subject of this assay is HOP-62 NSCLC. As to the kind of experiment: NCI-60 one-dose screen, 48 h (100 = growth as untreated, 0 = no growth, -100 = all killed). The following applies: 10 µM unless noted. How it is done:
Growth inhibition of the HOP-62 human Non-Small Cell Lung tumor cell line is measured as a screen for anti-cancer activity. Cells are grown in 96 well plates and exposed to the test compound for 48 hours. Compounds are tested at a single concentration, which is 10^-5 M for most compounds. The reported endpoint is percent growth (GI% or GIPRCNT), where numbers from 0 - 100% represent growth inhibition, and numbers from -100% - 0 represent cell death. For example, a value of 40 represents 60% growth inhibition. A value of 0 means no net growth occurred over the course of the experiment. A value of -40 indicates 40% of cells at the beginning of the experiment died by the end of the experiment. A value of -100 means all cells are dead at the end of the experiment.
NCI-60 Human Tumor Cell Lines Screen was performed using the standard one-dose NCI protocol, which is described in more detail at https://dtp.cancer.gov/discovery_development/nci-60/default.htm.
Compounds with GIPRCNT values below 10 were considered active. Activity score was based on GIPRCNT using the following formula: […]
Score is 0 for GIPRCNT values of 100 or above, 50 for GIPRCNT values of 0, and 100 for GIPRCNT values of -100.
As to `COc1ccc(C2NC(=O)Nc3ccccc32)c(OC)c1` (stereo not given), the growth was 98.5%. For `CCCCCCCC(=O)SCC/C=C/[C@@H]1CC(=O)NCc2cccc(n2)CN(Cc2ccc(Cl)cc2)CC(=O)N[C@@H](C(C)C)C(=O)O1`, the growth was 8.04% (active).

As for `Cc1ccc(Cc2cnc(NC(=O)/C=C/c3cccc(C)c3)s2)cc1`, the growth was 18.5%. Consider `N#CCCCCCn1c2ccccc2c2c3[nH]c(=O)[nH]c(=O)c3c3c4ccccc4n(CCCCCC#N)c3c21`, for which the growth was 15.8%. The same measure for `Cn1cc(-c2nc(-c3cn(C)c4ncccc34)cs2)c2ccccc21`: 36.1%. The same measure for `COC(=O)[C@]12CC[C@@H](C(=O)/C=C/c3cccnc3)[C@@H]1[C@H]1CC[C@@H]3[C@@]4(C)C/C(=C/c5cccnc5)C(=O)C(C)(C)[C@@H]4CC[C@@]3(C)[C@]1(C)CC2`: -85.6% (active); for `CCSc1sc(-c2ccc(C)cc2)nc1[P+](c1ccccc1)(c1ccccc1)c1ccccc1`: -10.3% (active).

Regarding `COc1ccc(-c2cc(/C=C/C(=O)c3ccc(OC)c(OC)c3)[nH]n2)cc1`, the growth was 8.64% (active). The same measure for `C=C(C)[C@@H]1CC[C@]2(C(=O)OC)CC[C@]3(C)[C@H](CC[C@@H]4[C@@](C)(CC/C(N)=N/O)[C@H](C(=C)C)CC[C@]43C)[C@@H]12`: 103%; for `Cn1c(/C(C#N)=C/c2ccc3ccccc3c2)cc2ccccc21`: 38.2%.

With `COc1cc(-c2cc3cc(O)ccc3oc2=O)cc(OC)c1OC`, the growth was 90.9%. The same measure for `O=C1/C(=C\c2ccco2)SC(=S)N1CCc1ccc(O)cc1`: 98.1%; for `COc1cc2c(cc1-c1c(C)noc1C)ncc1nc(C3CCCCC3)n([C@@H](C)COC(F)F)c12`: 28.6%; for `Nc1nc(Br)nc2c1ncn2C1CC(O)C(CO)O1` (stereo not given): 47%. In the case of `N#CC1=C(N)Oc2c(c(N)nn2-c2ccccc2)C1c1ccc(Cl)cc1Cl` (stereo not given), the growth is 92.8%.

Turning to `CC(C)c1cc(C(=O)O)c(O)c(C(C)C)c1.CC(C)c1cc(C(=O)O)c(O)c(C(C)C)c1.[Mn]`, the growth is 112%.

With `Cc1ccc2c(c1)c1nc3cc(C)c(C)cc3nc1n2CCN(C)C`, the growth is 23.8%. The same measure for `N#C/C(=C\c1ccc(-c2ccc(Br)cc2)o1)c1nc(-c2cccs2)cs1`: 107%; for `C=C(C)[C@@H]1CC[C@]2(CN)CC[C@]3(C)[C@H](CC[C@@H]4[C@@]5(C)CCC(=O)NC(C)(C)[C@@H]5CC[C@]43C)[C@@H]12`: 81.6%; for `CSc1ccc(N(C)c2nc(C)nc3c2CCC3)cc1`: 2.72% (active). The same measure for `Cc1cccc(C)c1NC(=O)CSC(=S)N1CCN(CCOCCO)CC1`: 105%; for `O=C1CCCC=CC[C@H]2C=C(Cl)C(=O)C2=CC[C@H](CCCCC(F)(F)F)OC(=O)CCCC=CC[C@H]2C=C(Cl)C(=O)C2=CC[C@H](CCCCC(F)(F)F)OC(=O)CCCC=CC[C@H]2C=C(Cl)C(=O)C2=CC[C@H](CCCCC(F)(F)F)O1`: 85.9% [6.25 µM]; for `Cc1ccc(N(CC(=O)Nc2ccc(S(=O)(=O)NC3CCN(C)CC3)cc2)S(=O)(=O)c2ccc(Cl)cc2)cc1`: 96.2%. For `Brc1ccc2[nH]cc(-c3nc(-c4c[nH]c5ncccc45)cs3)c2c1`, the growth was 56.6%. The same measure for `COc1ccc(-c2n/c(=C\c3c(O)[nH]c4ccc(OC)cc34)cc3c2=Nc2ccccc2-3)cc1`: 83.4%; for `CCCCN1CCCCn2c1nc1c2c(=O)n(C)c(=O)n1C`: 103%; for `COc1cc(-c2cc3ncccc3c3[nH]c(=O)c4cccnc4c23)cc(OC)c1OC`: 30.3%. The same measure for `COc1ccc2[nH]cc(-c3nc(-c4c[nH]c5ncccc45)cs3)c2c1`: 53.5%; for `CCN1CCN(C(=O)[C@]23CCC(C)(C)C[C@@H]2C2=CC[C@@H]4[C@@]5(C)C/C(=C/c6cccnc6)C(=O)C(C)(C)[C@@H]5CC[C@@]4(C)[C@]2(C)CC3)CC1`: 44.5%.

`COC(c1ccccc1)(c1ccccc1)c1ccccc1`: the growth is 106%.

Take `CC(=O)c1c(C)[nH]c(-c2nc3ccc(N4CCN(C)CC4)cc3[nH]2)c1-c1ccc(N(C)C)cc1`: the growth is 24.6%.

`OCC1OC(n2cnc3c(Cl)ncnc32)CC1O` (stereo not given): the growth was 114%.

As for `COCCNC1=C(Cl)C(=O)c2ccccc2C1=O`, the growth was 117%. The same measure for `Cn1cc(-c2csc(-c3cn(CCN)c4ccc(Br)cc34)n2)c2cccnc21`: 67.2%; for `C=C1C(=O)O[C@H]2[C@H]1CC/C(COC(=O)NCCc1c[nH]c3ccccc13)=C\CC[C@@]1(C)O[C@@H]21`: 57.7%. The same measure for `CC(=O)c1c(C)[nH]c(-c2nc3ccc(N4CCN(C)CC4)cc3[nH]2)c1-c1ccc2c(c1)OCCO2`: 33.7%. For the compound `C=C(C)[C@@H]1CC[C@]2(C(=O)N3CCCNCC3)CC[C@]3(C)[C@H](CC[C@@H]4[C@@]5(C)CCC(=O)C(C)(C)[C@@H]5CC[C@]43C)[C@@H]12`, the growth is 92.9%. The same measure for `O=C1Nc2ccccc2/C1=C/c1cn(CCCn2c3ccccc3c(=O)c3ccccc32)c2ccccc12`: 80.3%. The same measure for `NC(=O)[C@@H]1CC2CCC1C2` (stereo not given in full): 103%.

In the case of `O=C1c2cccc3cccc(c23)C(=O)N1CC#Cc1ccc2c3c(cccc13)C(=O)N(CCN1CCNCC1)C2=O`, the growth was 110%.
